# Screens as filed in PubChem BioAssay.
# HT1080-NT tox – kills 2HG-producing HT-1080-NT fibrosarcoma cells; HT-1080-NT fibrosarcoma viability, CellTiter-Glo ATP luminescence, 48 h; Potency, µM (top dose mostly 46.1 µM), for the others: top-dose activity, negative = less viability, actives largely listed as cytotoxic; 1.6% of 360,000 active; AID 686970;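 also: NT is the 2HG producing partner of a matched IDH1 knockdown line; potency is read from the fitted curve at half-maximal effect; 0% = DMSO-treated cells and -100% = media-only wells without cells; nearly all actives have a fitted effect of over 55% in size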
#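 Viability of the 2HG-overproducing fibrosarcoma line after 48 hours of compound exposure at 37 degrees C was determined by luminescence with CellTiter-Glo, and concentration-effect curves were then fitted and categorized.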
# DT40 TDP1 CPT – growth inhibition of DT40 Tdp1-/-;hTDP1 cells with camptothecin (screen for TDP1 inhibitors) | Potency, µM (highest dose often 46.2 µM), inactives show at the highest dose activity change, negative = growth inhibition, usual class: inhibitors | chicken DT40 Tdp1-/-;hTDP1 cells + 20 nM CPT, ATP luminescence, 48 h | 12% of 420,000 active | AID 686979; also: potency is read from the fitted curve at half-maximal effect; nearly all actives have a fitted effect of over 55% in size
#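 Chicken DT40 Tdp1-/- cells stably complemented with human TDP1 were seeded at 400 cells/well in medium containing 20 nM camptothecin, exposed to pin-transferred compounds, and grown at 37 °C for at least 48 hr. Viability was read as ATP luminescence.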
# IL-1B inflam inh – inhibitors of inflammasome signaling (IL-1 beta secretion); activity change, % at 57.5 µM; 4.7% of 360,000 active; THP-1 LPS/ATP IL-1B secretion, AlphaLISA, 16 h; hits give low values; AID 743279; in the data active = activity change below about -50%; inconclusive = mostly about -30% to -49%
#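 THP-1 cells pretreated 1 hr with compounds (up to 57.5 uM final), then stimulated with LPS (250 ng/mL final) plus ATP (1.25 mM final); secreted IL-1B measured by AlphaLISA after 16 hr, decreased signal indicating inhibition.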
# DT40 TDP1 no CPT – qHTS for Inhibitors of human tyrosyl-DNA phosphodiesterase 1 (TDP1): qHTS in cells in absence of CPT; DT40 Tdp1-/- hTDP1 cells, no CPT, ATP luminescence, 48 h; Potency, µM (series often up to 46.2 µM), without a hit: at the highest dose activity change, negative = growth inhibition, usual class: inhibitors; 15% of 420,000 active; also: potency is read from the fitted curve at half-maximal effect; nearly all actives have a fitted effect of over 55% in size
#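 No-CPT arm: Tdp1-/-;hTDP1 DT40 cells (400/well) plus compounds, incubated ≥48 hr at 37 °C. Readout CellTiter-Glo luminescence.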
# HT1080 IDH1KD tx – HT-1080 IDH1 knockdown cell toxicity (counter line); 2% of 360,000 active; Potency, µM (highest dose often 46.1 µM), inactives show top-dose activity, negative = toxicity, actives largely listed as cytotoxic; HT-1080 IDH1 knockdown viability, ATP luminescence, 48 h; AID 686971;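 also: potency is read from the fitted curve at half-maximal effect; 0% = DMSO wells and -100% = cell-free medium wells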
#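 IDH1KD HT-1080 cells, 750/well, RPMI + 5% FBS; compound pinned after 2 h settling; 48 h, 37 °C; CellTiter-Glo luminescence; % activity normalised to DMSO and no-cell wells; curves fitted, classed by r2 and efficacy.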
# * hit, by the source's call; u = inconclusive; x = no result shown; [ ] = another dose, or the depositor's remark. In the library only some 19% were active in any assay of this set; here they are far more common. Unless noted, calls follow the shape of the dose curve; as a rule, active = well fitted curve in the direction sought with a large enough effect; inconclusive = small, poorly fitted or top-dose-only effect, or another doubt; inactive = no such curve, though single readings can be large; an effect the other way counts as inactive or inconclusive. Unless noted, % is scaled to controls: 0 for no effect and ±100 for the full control effect.
SMILES,HT1080-NT tox,DT40 TDP1 CPT,IL-1B inflam inh,DT40 TDP1 no CPT,HT1080 IDH1KD tx
Cc1ccc(OCCn2c(CCNC(=O)C(C)C)nc3ccccc32)cc1,-2%,u,-14,u,-5%
C[C@]12C=CC(=O)C=C1CC[C@@H]1[C@@H]2[C@@H](O)C[C@@]2(C)[C@H]1CC[C@]2(O)C(=O)COC(=O)CCC(=O)O,u,-16%,u,-13%,u
CC[C@@H](C)[C@@H]1CN([C@@H](C)CN2CCC[C@H]2CN2C(N)=NC[C@H]2CC(C)C)C(=N)N1CCCC1CCCC1,0%,u,u,23µM*,-1%
CCCCCOc1ccc(CN2CCOCC2)cc1Cl,-11%,-25%,-22,-19%,-15%
Cc1nn(-c2ccccc2)c2nc(C3CC3)cc(C(=O)Nc3ccc(F)cc3)c12,x,16µM*,x,21µM*,x
CCOc1ccccc1OC(=O)CN1C(=O)c2ccccc2C1=O,-8%,1%,-10,6%,1%
COc1ccc([C@@H]2C[C@H]3[C@@H](CN2S(=O)(=O)c2ccccc2)C(=O)C[C@@H](c2ccc(C)cc2)N3S(=O)(=O)c2ccc(C)cc2)cc1,0%,-1%,7,u,12%
Cc1ccc(S(=O)(=O)N2CCN(C(=O)c3ccc(-n4cncn4)c([N+](=O)[O-])c3)CC2)c(C)c1,1%,u,-28,u,-15%
COc1cc(CNc2ncnc3c2ncn3[C@H]2CN(Cc3ccncc3)C[C@@H](CO)O2)cc(OC)c1OC,-3%,13µM*,74,13µM*,-13%
N#C/C(=C/c1ccc(N2CCCC2)c([N+](=O)[O-])c1)c1nc2ccccc2[nH]1,5%,13µM*,-6,15µM*,-1%
Cc1cc([N+](=O)[O-])ccc1NC(=O)Nc1ccc(F)cc1F,16%,5.2µM*,-82*,4.6µM*,14%
C=CCN(CC=C)C(=S)NC(=O)c1ccc(OC)c(Br)c1,u,12µM*,12,5.8µM*,3.2µM*
COc1cccc(C(=O)Oc2c(Sc3ccc(C)cc3)c(C)nn2C(C)(C)C)c1OC,x,16µM*,x,23µM*,x
CCN(CC)c1ccc(Nc2nc(N3CCOCC3)c3ccccc3n2)cc1,11µM*,4.6µM*,-111*,3.3µM*,u
N#C/C(=C/c1ccc(N2CCOCC2)o1)c1ccc(Cl)cc1,6.3µM*,u,-78*,15µM*,3.5µM*
CCCCn1nc(C(=O)Nc2nc3c(s2)CCCC3)c2ccccc2c1=O,9%,u,1,u,0%
Cc1cc(C)c2sc(N3CCN(C(=O)C4CC4)CC3)nc2c1,x,29µM*,x,18µM*,x
Cc1ccc(NC(=O)CCNS(=O)(=O)c2cccc3nsnc23)cc1F,11%,3%,-2,-29%,5%
CCC(C(=O)NCCc1ccccc1OC)n1nc(C)c2c(C)n(-c3ccccc3)nc2c1=O (stereo not given),-2%,u,-1,u,0%
CCOC(=O)c1ccc(NC(=O)C2CCCN(c3cnccn3)C2)cc1 (stereo not given),16%,u,-13,15µM*,-2%
Cc1nn(CC(=O)Nc2cccnc2)c(C)c1[N+](=O)[O-],14%,-2%,18,16%,8%
Cc1cc(C(=O)NCc2cc(C)n(C)n2)sc1-c1ccccc1,-24%,13µM*,39,21µM*,-27%
Cc1ccc(NN2C(=O)C=CC2=O)cc1,15%,0%,9,-11%,15%
CCC(OC(C)=O)c1cc2c(cc1[N+](=O)[O-])OCCO2 (stereo not given),16%,14%,11,-21%,1%
O=C(/C=C/c1ccco1)c1ccc(NC(=O)C23CC4CC(CC(C4)C2)C3)cc1,1%,21µM*,-20,15µM*,0%
SMILES,HT1080-NT tox,DT40 TDP1 CPT,IL-1B inflam inh,DT40 TDP1 no CPT,HT1080 IDH1KD tx
NC(=S)N=Nc1c(O)[nH]c2ccc(F)cc12,28%,u,7,u,5%
O=C(Cc1ccccc1)NS(=O)(=O)c1ccccc1,u,-11%,32,-13%,4%
CN(C)S(=O)(=O)c1cccc(C(=O)OCC(=O)Nc2ccc3c(c2)OCCO3)c1,0%[9.24 µM],-1%,-11,8%,1%
CCCCOC(=O)c1ccc(NC(=O)/C(C#N)=C/c2ccc(-c3ccccc3)o2)cc1,x,16µM*,x,16µM*,x
S=c1[nH]cc(-c2ccccc2)[nH]1,-9%,-2%,-24,-11%,0%
O=C(c1cccc([N+](=O)[O-])c1)N1CCN(c2cccc(Cl)c2)CC1,u,18µM*,-3,18µM*,u
CCNC(=O)c1cc2c(c(-c3cccc(-c4ccccc4F)c3)n1)[C@@H](CCO)N(C(=O)CC1CC1)C2,u,21µM*,15,u,u
Cc1ccc(-c2noc(CCC(=O)Nc3cccc(C(=O)NC4CC4)c3)n2)cc1,1%,-8%,-1,u,-1%
Clc1ccc(CNc2cc(-c3ccccc3)nc3nncn23)cc1,x,16µM*,x,13µM*,x
O=[N+]([O-])c1ccc(Nc2cccc(F)c2)nc1,-2%,-3%,-24,0%,-2%
COc1ccc(-c2oc(NC(=O)CSc3ncn[nH]3)c(C#N)c2-c2ccc(OC)cc2)cc1,u,13µM*,0,u,u
COc1ccc(/C=C/C(=O)NC(=S)Nc2ccccc2)cc1OC,20%,11%,23,-15%,27%
Cc1ccc2c(c1)C(=O)N1[C@H]3c4ccccc4OC[C@@H]3[C@H](c3ccccc3)[C@]1(C)C(=O)N2,-2%,u,-62*,u,-2%
CCC(=O)N1CCCC(C)(C(=O)Nc2nccc3cccnc23)C1 (stereo not given),25%,-22%,7,-6%,1%
O=C(NCCc1ccc(Cl)cc1)c1ccc2c(c1)N(Cc1c(F)cccc1Cl)C(=O)CS2,x,9.2µM*,x,2.6µM*,x
Cc1ccc(N=Cc2cccc(O)c2O)c(C)c1,x,20µM*,x,u,x
Cc1cccc(C)c1Nc1ncccc1C(=O)O,x,-8%,x,-8%,x
O=C(c1cc(C2CC2)on1)N1CCCC(N2CCN(c3ccc(F)cc3)CC2)C1 (stereo not given),-1%,-18%,1,-22%,-11%
Cc1c(NC(=O)C(C)OC(=O)COc2ccc(C#N)cc2)c(=O)n(-c2ccccc2)n1C (stereo not given),-5%,2%,3,3%,-6%
CCOc1ccc(CCNC(=O)c2cc3sc(CC)cc3n2C)cc1OCC,x,15µM*,x,12µM*,x
Cc1cc2cc3c(cc2nc1SCC(=O)N1c2ccccc2CC1C)OCO3 (stereo not given),u,u,-10,21µM*,2%[9.24 µM]
CCOC(=O)c1cc(CC)sc1/N=C/C1=C(O)CC(C)(C)CC1=O,-3%,-22%,8,-14%,17%
COc1cc(/C=C\C(=O)NCc2ccc3c(c2)cc(C)n3C)cc(OC)c1OC,0%,-20%,-28,26µM*,1%
COCCn1c(CN2CCN(c3cccc(Cl)c3)CC2)nc2c1c(=O)n(C)c(=O)n2C,-4%,8.2µM*,48,13µM*,-5%
